# About 79,000 compounds went through this panel and 15% of them were active in at least one assay; those are over-represented in the sample as a whole. A number with no mark means an inactive call. Rule as the data show it: active = growth inhibition above about 70%; inactive = the rest.
# Test: NCI Yeast Anticancer Drug Screen. Data for the mec2-1 strain (AID 157)
# Settings: S. cerevisiae mec2-1 strain, at 50.0 µM, active compounds read high
# Method in brief: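 Cells of the genetically defined mec2-1 yeast strain are incubated with test compound. Inhibition of growth is calculated against vehicle-treated controls.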
row,Structure (SMILES),growth inhibition [%]
1,Cc1ccc(/C=C2/N=C(N/N=C\c3ccccc3)NC2=O)cc1,14.9
2,c1coc(-c2nc(N=C3N=c4ccccc4=N3)[nH]c2-c2ccco2)c1,18.9
3,CCOc1ccc(Br)cc1/C=N/NS(=O)(=O)c1ccc(C)cc1,29.1
4,CCn1c2[n+](c3ccccc31)CCC2,-35.2
5,CC(C)N(C)c1ccc(N=Nc2cc(Cl)ccc2Cl)cc1,-36.8
6,CC(=O)CCN(Cc1ccccc1)Cc1ccccc1,-1.95
7,CCCCN1CCNCC1,-1.95

# Test: NCI Yeast Anticancer Drug Screen. Data for the cln2 rad14 strain (AID 165);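 also: 0% = growth equal to vehicle treated cultures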
# Settings: S. cerevisiae cln2 rad14 strain, at 50.0 µM, active compounds read high
# Method in brief: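 The screen exposed genetically defined yeast (cln2 rad14) to test compounds and scored growth inhibition relative to vehicle-treated controls.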
row,Structure (SMILES),growth inhibition [%]
1,C=CC(COC(=O)C(C)(C)OC(C)=O)c1ccc(OC(=O)C(C)C)c(OC)c1 (stereo not given),-12.3
2,O=C1CC(c2ccccc2)NCCCCN2CC(CN1)C(C(O)c1ccccc1)C2=O (stereo not given),8.95
3,COC(=O)c1cc(C#N)[nH]c1-c1ccsc1,6.4
4,N/N=C(\C(=O)Nc1ccc([N+](=O)[O-])cc1)C(C1=Nc2cc([N+](=O)[O-])ccc2NC1)[N+](=O)[O-] (stereo not given),-41.5
5,Cc1cc(S(=O)(=O)O)c(NC(=O)c2oc3cc(O)ccc3c(=O)c2C)cc1Cl,9.5
6,COc1cc([C@H]2OC[C@@H]3C(c4cc(OC)c5c(c4)OCO5)OC[C@H]23)cc(OC)c1OC (stereo not given in full),21
7,COc1cc2c3cc1Oc1c(OC)c(OC)cc4c1C(Cc1ccc(O)c(c1)-c1cc(ccc1OC)CC3N(C)CC2)N(C)CC4 (stereo not given),0.5
8,COc1ccc(OC)c(N(CN2C(=O)CCC2C(=O)O)C(C)=O)c1 (stereo not given),1.05

# Reference: PubChem BioAssay (NCI)
